Laboratory results from PubChem BioAssay (NCATS).
For some of these results: Results with a measured potency or affinity are listed apart. Activity calls are given as the source filed them. Numbered stars: 1 amine (or outer) side, 2 acyl side, 3 side chain; on linkers, the order of the positions; unused ones are H or OH. Bridge positions count the residues as written; N and C are the ends. Square brackets hold non-standard residues; d marks the D form. Peptide text beside a SMILES is read from it. I, II: the chains in the order shown. Actinocin(9to1) = Cc1c2oc3c(C)ccc(C(=O)[*:1])c3nc-2c(C(=O)[*:2])c(N)c1=O; NMeV = CN[C@H](C(=O)O)C(C)C; Sar = CNCC(=O)O

What was measured:
[1] = Ebola virus entry assay, green fluorescence channel
[2] = Ebola virus entry assay, ratio channel readout
[3] = Ebola virus entry assay, blue channel fluorescence
[4] = Ebola virus entry assay, green channel fluorescence
[5] = Ebola virus entry assay, blue channel fluorescence; remark: listed apart in the source
[6] = Ebola virus entry assay, reporter ratio channel; AC50: Channel type: primary unless noted; outcome: Channel type: primary unless noted
[7] = Ebola virus entry assay, blue channel (ratio component)
[8] = Ebola virus entry reporter assay, green channel fluorescence
[9] = Ebola virus entry cell assay, ratio channel
[10] = Ebola virus entry assay, ratio channel

SMILES | outcome [1] | outcome [2] | outcome [3] | outcome [4] | outcome [5] | outcome [6] | outcome [7] | outcome [8] | outcome [9] | AC50 [3] | AC50 [10] | AC50 [6] | AC50 [9] | outcome [10]
CO/N=C(\C(=O)N[C@@H]1C(=O)N2C(C(=O)O)=C(CSc3nc(=O)c(O)nn3C)CS[C@H]12)c1csc(N)n1 | inactive | inactive | inactive | inactive | inactive | inactive | inactive | inactive | inactive |  |  |  |  | 
CC1OC(C)OC(C)O1 (configuration not stated) | inactive | inactive | inactive | inactive | inactive | inactive | inactive | inactive | inactive |  |  |  |  | 
CC1(C)S[C@@H]2[C@H](NC(=O)C(C(=O)O)c3ccccc3)C(=O)N2[C@H]1C(=O)O (some centres not stated) | inactive | inactive | inactive | inactive | inactive | inactive | inactive |  | inactive |  |  |  |  | 
CC[C@@H](CO)NCCN[C@@H](CC)CO | inactive | inactive | inactive | inactive | inactive | inactive | inactive | inactive | inactive |  |  |  |  | 
CN1CCN(C(=O)O[C@H]2c3nccnc3C(=O)N2c2ccc(Cl)cn2)CC1 | inactive | inactive | inactive | inactive | inactive | inactive | inactive |  | inactive |  |  |  |  | 
CC(=O)OCC(CCn1cnc2cnc(N)nc21)COC(C)=O | inactive | inactive | inactive | inactive | inactive | inactive | inactive |  | inactive |  |  |  |  | 
Cc1nc2n(c(=O)c1CCN1CCC(c3noc4cc(F)ccc34)CC1)CCC[C@H]2O | inactive | inactive | inactive | inactive | inactive | inactive | inactive |  | inactive |  |  |  |  | 
Cc1ccnc2c1NC(=O)c1cccnc1N2C1CC1 | inactive | inactive | inactive | inactive | inactive | inactive | inactive |  | inactive |  |  |  |  | 
CCN(C(C)=O)c1cccc(-c2ccnc3c(C#N)cnn23)c1 | inactive | inactive | inactive | inactive | inactive | inactive | inactive |  | inactive |  |  |  |  | 
C[C@@H](c1ncncc1F)C(O)(Cn1cncn1)c1ccc(F)cc1F (some centres not stated) | inactive | inactive | inactive | inactive | inactive | inactive | inactive |  | inactive |  |  |  |  | 
N[C@@H](Cc1ccc(N(CCCl)CCCl)cc1)C(=O)O | inactive | inactive | inactive | inactive | inactive | inactive | inactive | inactive | inactive |  |  |  |  | 
COc1ccccc1Oc1c(NS(=O)(=O)c2ccc(C(C)(C)C)cc2)nc(-c2ncccn2)nc1OCCO | inactive | inactive | inactive | inactive | inactive | inactive | inactive |  | inactive |  |  |  |  | 
COC(=O)N[C@H](C(=O)N[C@@H](Cc1ccccc1)[C@@H](O)CN(Cc1ccc(-c2ccccn2)cc1)NC(=O)[C@@H](NC(=O)OC)C(C)(C)C)C(C)(C)C | inactive | inactive | inactive | inactive | inactive | inactive | inactive |  | inactive |  |  |  |  | 
COC(=O)C(c1ccccc1Cl)N1CCc2sccc2C1 (configuration not stated) | inactive | inactive | inactive | inactive | inactive | inactive | inactive |  | inactive |  |  |  |  | 
Cc1c(OCC(F)(F)F)ccnc1CS(=O)c1nc2ccccc2[nH]1 (configuration not stated) | inactive | inactive | inactive | inactive | inactive | inactive | inactive | inactive | inactive |  |  |  |  | 
Nc1nc2c(ncn2COC(CO)CO)c(=O)[nH]1 | inactive | inactive | inactive | inactive | inactive | inactive | inactive |  | inactive |  |  |  |  | 
O=C(NCCN1CCOCC1)c1ccc(Cl)cc1 | inactive | inactive | inactive | inactive | inactive | inactive | inactive |  | inactive |  |  |  |  | 
OCCN1C[C@H](O)[C@@H](O)[C@H](O)[C@H]1CO | inactive | inactive | inactive | inactive | inactive | inactive | inactive | inactive | inactive |  |  |  |  | 
CC(C)[N+](C)(CCOC(=O)C1c2ccccc2Oc2ccccc21)C(C)C | inactive | inactive | inactive | inactive | inactive | inactive | inactive | inactive | inactive |  |  |  |  | 
CC(=O)Nc1nnc(S(N)(=O)=O)s1 | inactive | inactive | inactive |  | inactive | inactive | inactive | inactive | inactive |  |  |  |  | 
NNCCc1ccccc1 | inactive | inactive | inactive | inactive | inactive | inactive | inactive |  | inactive |  |  |  |  | 
O=C(C1CCCCC1)N1CC(=O)N2CCc3ccccc3C2C1 (configuration not stated) | inactive | inactive | inactive | inactive | inactive | inactive | inactive | inactive | inactive |  |  |  |  | 
c1cnc2cc3c(cc2n1)C1CNCC3C1 | inactive | inactive | inactive | inactive | inactive | inactive | inactive |  | inactive |  |  |  |  | 

SMILES | outcome [1] | outcome [2] | outcome [3] | outcome [4] | outcome [5] | outcome [6] | outcome [7] | outcome [8] | outcome [9] | AC50 [3] | AC50 [10] | AC50 [6] | AC50 [9] | outcome [10]
NC12CC3CC(CC(C3)C1)C2 | inactive | inactive | inactive | inactive | inactive | inactive | inactive | inactive | inactive |  |  |  |  | 
O=P1(NCCCl)OCCCN1CCCl (configuration not stated) | inactive | inactive | inactive | inactive | inactive | inactive | inactive | inactive | inactive |  |  |  |  | 
O=C1NC(=O)C(c2ccccc2)(c2ccccc2)N1 | inactive | inactive | inactive | inactive | inactive | inactive | inactive | inactive | inactive |  |  |  |  | 
Nc1cc(-c2ccncc2)c[nH]c1=O | inactive | inactive | inactive | inactive | inactive | inactive | inactive | inactive | inactive |  |  |  |  | 
COc1ccc(Cl)cc1C(=O)NCCc1ccc(S(=O)(=O)NC(=O)NC2CCCCC2)cc1 | inactive | inactive | inactive | inactive | inactive | inactive | inactive |  | inactive |  |  |  |  | 
Cc1onc(-c2ccccc2Cl)c1C(=O)N[C@@H]1C(=O)N2[C@@H]1SC(C)(C)[C@@H]2C(=O)O | inactive | inactive | inactive | inactive | inactive | inactive | inactive |  | inactive |  |  |  |  | 
CC[C@@]1(c2ccccc2)NC(=O)N(C)C1=O | inactive | inactive | inactive | inactive | inactive | inactive | inactive |  | inactive |  |  |  |  | 
O[C@@H](CNC[C@H](O)[C@H]1CCc2cc(F)ccc2O1)[C@@H]1CCc2cc(F)ccc2O1 | inactive | inactive |  |  |  |  |  |  |  | 7.94 µM (active) | 3.55 µM (active) | 3.55 µM (active) | 5.01 µM (active) | 
C[N+]1(C)CCC(OC(=O)C(O)(c2ccccc2)C2CCCC2)C1 (configuration not stated) | inactive | inactive | inactive | inactive | inactive | inactive | inactive |  | inactive |  |  |  |  | 
CC(C)n1c(/C=C/[C@@H](O)C[C@@H](O)CC(=O)O)c(-c2ccc(F)cc2)c2ccccc21 | inactive | inactive | inactive | inactive | inactive | inactive | inactive | inactive | inactive |  |  |  |  | 
CC1=C(C(=O)O)N2C(=O)[C@@H](NC(=O)[C@H](N)c3ccccc3)[C@H]2SC1 | inactive | inactive | inactive | inactive | inactive | inactive | inactive | inactive | inactive |  |  |  |  | 
Cc1cnc(C(=O)NCCc2ccc(S(=O)(=O)NC(=O)NC3CCCCC3)cc2)cn1 | inactive | inactive | inactive | inactive | inactive | inactive | inactive |  | inactive |  |  |  |  | 
C1N2CN3CN1CN(C2)C3 | inactive | inactive |  | inactive | inactive | inactive | inactive | inactive | inactive |  |  |  |  | 
CC(C)c1c(C(=O)Nc2ccccc2)c(-c2ccccc2)c(-c2ccc(F)cc2)n1CC[C@@H](O)C[C@@H](O)CC(=O)O | inactive | inactive |  | inactive |  | inactive | inactive | inactive | inactive |  |  |  |  | inactive
CNS(=O)(=O)Cc1ccc2[nH]cc(CCN(C)C)c2c1 | inactive | inactive |  | inactive | inactive | inactive | inactive | inactive | inactive |  |  |  |  | inactive
CN1C(CCl)Nc2cc(Cl)c(S(N)(=O)=O)cc2S1(=O)=O (configuration not stated) | inactive | inactive |  | inactive | inactive | inactive | inactive |  | inactive |  |  |  |  | inactive
CO/N=C1\CN(c2nc3c(cc2F)c(=O)c(C(=O)O)cn3C2CC2)CC1CN (configuration not stated) | inactive | inactive |  | inactive | inactive | inactive | inactive |  | inactive |  |  |  |  | inactive
CC1(C)NC(=O)N(c2ccc([N+](=O)[O-])c(C(F)(F)F)c2)C1=O | inactive | inactive |  | inactive | inactive | inactive | inactive | inactive | inactive |  |  |  |  | 
CC(c1cc2ccccc2s1)N(O)C(N)=O (configuration not stated) | inactive | inactive |  | inactive | inactive | inactive | inactive | inactive | inactive |  |  |  |  | inactive
COc1cc(Cc2cnc(N)nc2N)cc(OC)c1OC | inactive | inactive |  | inactive | inactive | inactive | inactive | inactive | inactive |  |  |  |  | 
CCOC(=O)[C@H](CCc1ccccc1)N[C@@H](C)C(=O)N1Cc2cc(OC)c(OC)cc2C[C@H]1C(=O)O | inactive | inactive |  | inactive | inactive | inactive | inactive |  | inactive |  |  |  |  | inactive
O=C(O)P(=O)(O)O | inactive | inactive |  | inactive | inactive | inactive | inactive | inactive | inactive |  |  |  |  | 
Cc1c2oc3c(C)ccc(C(=O)N[C@@H]4C(=O)N[C@H](C(C)C)C(=O)N5CCC[C@H]5C(=O)N(C)CC(=O)N(C)[C@@H](C(C)C)C(=O)O[C@@H]4C)c3nc-2c(C(=O)N[C@@H]2C(=O)N[C@H](C(C)C)C(=O)N3CCC[C@H]3C(=O)N(C)CC(=O)N(C)[C@@H](C(C)C)C(=O)O[C@@H]2C)c(N)c1=O (I: T[dV]P[Sar][NMeV] / II: T[dV]P[Sar][NMeV]; ester I:1-I:C, II:1-II:C; linker I:N-II:N via Actinocin(9to1)) | inactive | inactive |  | inactive | inactive | inactive | inactive |  | inactive |  |  |  |  | inactive
